In PubChem BioAssay (NCI):
About 79,000 compounds went through this panel and 15% of them were active in at least one assay; those are over-represented in the sample as a whole. Cut-off read from the data, not from the text of the source: active = growth inhibition above about 70%; inactive = the rest.

Experiments:
[1] = NCI Yeast Anticancer Drug Screen. Data for the rad50 strain (AID 155);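 note: 0% = growth of vehicle-only cultures of the same strain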; details: S. cerevisiae rad50 strain growth inhibition, stronger effect = higher value; at 50.0 µM unless noted
In short: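 DNA repair mutant yeast, compound exposure, growth read-out; inhibition is taken relative to vehicle.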

[2] = NCI Yeast Anticancer Drug Screen. Data for the mec2-1 strain (AID 157); details: S. cerevisiae mec2-1 strain, stronger effect = higher value; at 50.0 µM unless noted
In short: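 Mutant yeast (mec2-1) grown with compound; growth inhibition relative to vehicle control reported.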

[3] = NCI Yeast Anticancer Drug Screen. Data for the sgs1 mgt1 strain (AID 161);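 note: 0% = growth of cultures given vehicle only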; details: S. cerevisiae sgs1 mgt1 strain, stronger effect = higher value; at 50.0 µM unless noted
In short: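 Compounds are added to genetically altered yeast, and growth is compared with cultures given vehicle alone to give percent inhibition.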

[4] = NCI Yeast Anticancer Drug Screen. Data for the cln2 rad14 strain (AID 165);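 note: 0% = growth equal to vehicle treated cultures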; details: S. cerevisiae cln2 rad14 strain, stronger effect = higher value; at 50.0 µM unless noted
In short: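 Readout is yeast growth inhibition versus vehicle-treated controls, using a strain with cln2 and rad14 alterations exposed to compound.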

[5] = NCI Yeast Anticancer Drug Screen. Data for the bub3 strain (AID 167); details: S. cerevisiae bub3 mutant strain, stronger effect = higher value; at 50.0 µM unless noted
In short: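 In this screen, a yeast mutant lacking normal mitotic checkpoint function is challenged with compound. Relative growth versus vehicle gives the inhibition value.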

[6] = NCI Yeast Anticancer Drug Screen. Data for the mlh1 rad18 strain (AID 175); details: S. cerevisiae mlh1 rad18 strain growth inhibition, stronger effect = higher value; at 50.0 µM unless noted
In short: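 Genetically defined yeast (DNA repair-deficient) exposed to compounds; growth inhibition determined relative to vehicle.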

Measured: growth inhibition

NNC(=O)Oc1cccc2ccccc12
inactive: [1] 22.1% | [2] 19.3% | [3] 9.9% | [4] -4.4% | [5] 36.4% | [6] 42.5%

CC(C)(CN1CCCCC1)C(=O)CC(SCCN)c1ccc(Cl)cc1 (stereo not given)
inactive: [1] 27.8% | [2] 0.65% | [3] 47.3% | [4] 31.2% | [5] 46.9% | [6] 23.8%

O=C1CC2(C(=O)O)CC3CC2C(O1)C3I (stereo not given)
inactive: [1] 13.7% | [2] 10.6% | [3] 24.1% | [4] 13.1% | [5] 14.5% | [6] 21.2%

N#CC1(c2ccccc2)CCC1
inactive: [1] 4.85% | [2] -24.9% | [3] 7.5% | [4] 16.6% | [5] 6.4% | [6] 5.1%

CC(C)c1cc(C(C)C)c(S(=O)(=O)N/N=C2\C=CCC(C)(C)C2)c(C(C)C)c1
inactive: [1] 41.1% | [2] 5.05% | [3] 24.1% | [4] -47.4% | [5] -4.7% | [6] 18.9%

CC1=Nc2ccc([N+](=O)[O-])cc2C1(C)C
inactive: [1] -0.35% | [2] 5.1% | [3] -7.55% | [4] -2.15% | [5] -16.1% | [6] -5.45%

CC(=O)OC1CCC(=O)C2C(C(=O)O)CCCC12 (stereo not given)
inactive: [1] 6.9% | [2] -21.8% | [3] -19.2% | [4] -6.1% | [5] -1.75% | [6] 0.25%

Cc1nc(-c2cccnc2)sc1C(=O)CC(=O)C(=O)Nc1cccc(NC(=O)C(=O)CC(=O)c2sc(-c3cccnc3)nc2C)n1
inactive: [1] 20.2% | [2] -0.75% | [3] -21.6% | [4] 0.1% | [5] -12.9% | [6] 6.85%

O=C(Nc1ccc(Br)c2ccccc12)c1ccc2ccccc2c1O
inactive: [1] -0.05% | [2] -2.1% | [3] -26.1% | [4] -11.2% | [5] -37.5% | [6] -78.8%

CC(C)C(=O)Nc1nc2nc[nH]c2c(=O)[nH]1
inactive: [1] 11.6% | [2] -23.6% | [3] 24.9% | [4] 12.8% | [5] -7.95% | [6] -22.9%

CC(=O)N1C(Nc2cnc3ccccc3c2)CCN1c1ccccc1 (stereo not given)
inactive: [1] -31.4% | [2] -48.6% | [3] -13.8% | [4] 0.4% | [5] 1.25% | [6] -14%

COc1ccc(NS(=O)c2ccccc2)cc1 (stereo not given)
inactive: [1] 10.1% | [2] 1.2% | [3] 3.1% | [4] 6.65% | [5] -2.5% | [6] 7.65%

NNC(=O)Cc1cccnc1
inactive: [1] -3.6% | [2] -0.75% | [3] -26.1% | [4] -8% | [5] -33% | [6] 9.55%

CN(CCNC(=O)C1CCCCC1C(=O)O)c1ccccc1 (stereo not given)
inactive: [1] 5% | [2] 22.3% | [3] 1% | [4] 0.15% | [5] 13.6% | [6] -10.2%

O=c1[nH]c2cc(Cl)ccc2nc1/C(=N\O)C(O)c1ccc([N+](=O)[O-])cc1 (stereo not given)
inactive: [1] 8% | [2] 14.2% | [3] -21.2% | [4] -24.6% | [5] -17.2% | [6] -5%

CN(C)CCOC(=O)C1C2CC3OC(=O)C1C3C2 (stereo not given)
inactive: [1] -2.4% | [2] -13.6% | [3] 17.5% | [4] -5% | [5] 7.25% | [6] -19.4%

NC(CCO)P(=O)(O)O (stereo not given)
inactive: [1] 13.3% | [2] -6.05% | [3] -20.2% | [4] -55.7% | [5] 2.05% | [6] -4.6%

Nc1c(C(=O)O)ccc(O)c1O
inactive: [1] 28.9% | [2] 20.5% | [3] 32.2% | [4] 7.95% | [5] 0.95% | [6] 9.8%

CC1=Nc2ccccc2SC2(C1)C(C1COC(C)(C)O1)OC1OC(C)(C)OC12 (stereo not given)
inactive: [1] 7.4% | [2] 11.1% | [3] 21.1% | [4] 21.4% | [5] -9.55% | [6] 12.8%

CC(=O)CC(=O)Nc1ccc(OS(N)(=O)=O)cc1
inactive: [1] -9.55% | [2] -22.4% | [3] 1.95% | [4] 3.1% | [5] 2.3% | [6] -15.2%
